# PLCb3 inh: PLC-beta3 (human) inhibition, primary screen | inhibition, % at 12.2 µM | 0.18% of 370,000 active | Purified PLC-beta3, fluorogenic substrate, fluorescence | AID 720704;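 note: 0% = median of compound wells on plate and 100% = full blocker control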
# GC-B act: GC-B (human) receptor activation; P20594; HEK293-GC-B cells, CNP EC30, cGMP TR-FRET; 0% at EC30 CNP, 100% saturating CNP; activation, % at 10 µM; 0.11% of 370,000 active;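 active = activation at 10 µM reaching about 35% in either raw or pattern-adjusted values, limit read from the data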
# Target sequence (P20594 whole entry, looked up): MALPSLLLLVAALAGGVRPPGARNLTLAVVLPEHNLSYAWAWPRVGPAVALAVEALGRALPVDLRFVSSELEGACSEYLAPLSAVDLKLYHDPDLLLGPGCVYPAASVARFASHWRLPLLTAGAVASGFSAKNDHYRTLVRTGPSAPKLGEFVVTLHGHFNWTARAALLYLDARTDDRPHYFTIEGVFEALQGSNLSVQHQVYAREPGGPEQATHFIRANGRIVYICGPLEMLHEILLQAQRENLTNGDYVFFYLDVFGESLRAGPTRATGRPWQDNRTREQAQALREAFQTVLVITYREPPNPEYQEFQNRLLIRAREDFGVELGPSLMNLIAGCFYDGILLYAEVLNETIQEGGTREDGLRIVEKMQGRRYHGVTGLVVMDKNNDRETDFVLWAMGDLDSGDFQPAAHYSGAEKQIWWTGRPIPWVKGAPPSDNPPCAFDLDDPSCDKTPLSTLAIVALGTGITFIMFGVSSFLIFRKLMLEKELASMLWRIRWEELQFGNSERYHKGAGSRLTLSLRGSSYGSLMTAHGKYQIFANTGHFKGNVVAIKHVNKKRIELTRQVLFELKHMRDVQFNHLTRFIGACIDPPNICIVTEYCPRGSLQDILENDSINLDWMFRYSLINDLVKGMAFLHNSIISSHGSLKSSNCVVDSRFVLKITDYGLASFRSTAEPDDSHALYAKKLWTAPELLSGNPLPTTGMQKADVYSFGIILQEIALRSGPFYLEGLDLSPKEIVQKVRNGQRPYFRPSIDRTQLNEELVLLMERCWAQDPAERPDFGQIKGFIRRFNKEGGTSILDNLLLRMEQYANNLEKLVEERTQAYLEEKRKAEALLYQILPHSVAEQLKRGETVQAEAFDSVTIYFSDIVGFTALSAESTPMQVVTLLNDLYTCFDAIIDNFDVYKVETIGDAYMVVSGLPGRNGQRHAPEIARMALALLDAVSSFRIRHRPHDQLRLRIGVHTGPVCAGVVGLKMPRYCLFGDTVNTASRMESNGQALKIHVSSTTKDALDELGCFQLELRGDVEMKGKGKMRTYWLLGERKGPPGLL
# M18AAP inhibitor: PfM18AAP enzyme inhibition; 1.2% of 290,000 active; inhibition, % at 7.35 µM; recombinant PfM18AAP, H-Glu-NHMec fluorogenic cleavage; AID 1822;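 active = inhibition above the campaign mean inhibition over all tested compounds plus 3 SD, cut at about 28% in these data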;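 note: 0% = plate median of test compound wells and 100% = 2 mM ZnCl2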
# NPR1 activator: GC-A (human) enzyme activation. 0.14% of 370,000 active. HEK293 GC-A cells, cGMP TR-FRET, EC30 ANP; 0% at EC30 ANP, 100% saturating ANP. P16066. AID 1671463. activation, % at 10 µM; in the data active = activation above about 40%
# Rce1 inhib: yeast Ras-converting enzyme inhibition. AID 2563. calls only. 0.27% of 290,000 active. yeast membranes, quenched prenylated peptide cleavage fluorescence. Q03530;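 active = fall in fluorescence gain of 50% or more versus controls, with final raw signal at or below 3038400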;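 note: plate controls were neutral control wells for no effect and wells lacking membranes for full effect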
# PLCg1 inh: blocks human PLC-gamma1 enzyme activity | P19174 | purified PLC-gamma1, fluorogenic substrate, fluorescence | inhibition, % at 12.2 µM | 0.84% of 370,000 active; in the data active = inhibition above about 9.5%
# PLCgamma1 ctr: counter-screen for PLC-beta3 inhibitors: inhibitors of human PLC-gamma1. shares compounds with PLCg1 inh. purified PLC-gamma1, fluorogenic substrate, fluorescence. inhibition, % at 12.3 µM. 3.1% of 3,300 active; in the data active = inhibition above about 9.5%
# PLCbeta3 conf: confirmation of human PLC-beta3 inhibitors. purified PLC-beta3, fluorogenic substrate fluorescence. inhibition, % at 12.3 µM. 1% of 3,300 active. AID 743261. shares compounds with PLCg1 inh
# * marks the source's active call; other numbers are inactive results; i = inactive; . = not tested or not shown. In the library only some 2.2% were active in any assay of this set; here they are far more common. Cut-off read from the data, not from the text of the source, unless noted: active = inhibition above about 11%; inactive = the rest.
SMILES,PLCb3 inh,GC-B act,M18AAP inhibitor,NPR1 activator,Rce1 inhib,PLCg1 inh,PLCgamma1 ctr,PLCbeta3 conf
Cc1ccccc1CN1CCCCC(NC(=O)c2ccc(F)cc2F)C1=O (stereo not drawn),-2,0,.,7,.,0,.,.
C[C@H]1CCC[C@]2(O[C@@H](CCO)C[C@@H](O)[C@@H]2O)O1,7,5,.,3,i,9.9*,-5,2
CN[C@H]1C[C@@H](c2ccccc2Br)N(C(C)=O)C[C@H]1CO,1,-1,.,4,.,2,.,.
CN1/C(=C/C=N/n2cnnc2)C(C)(C)c2ccccc21,-25,2,27,2,i,-16,.,.
N#CC1=C(N)Oc2cc(O)ccc2C1c1cccnc1 (stereo not drawn),-52,3,1,1,.,-60,.,.
O=C(Nc1ccc(C(=O)O)cc1)/C(=C\c1ccco1)NC(=O)c1ccccc1,-61,0,13,-2,i,-35,.,.
Cc1ccccc1-c1n[nH]c(=S)o1,-9,.,-8,.,i,-5,.,.
O=C(c1ccco1)N1CCN=C1SCc1ccccc1Cl,17*,0,-4,7,i,-2,-1,1
CC(C)Oc1ccc(N2CC(C(=O)Nc3ccc(N4CCOCC4)cc3)CC2=O)cc1 (stereo not drawn),12*,-7,0,-6,i,12*,5,4
COc1ccc(OCCCC(=O)OCC(=O)Nc2ncc(Cl)cc2Cl)cc1,-12,-4,.,1,.,-3,.,.
Cc1cccc(C(=O)N2CCN(c3ccc([N+](=O)[O-])c(NCc4ccco4)c3)CC2)c1,-2,-3,3,7,i,9.5*,-2,-1
CN1CCN(C(=S)c2ccc([N+](=O)[O-])cc2)CC1,2,5,13,2,i,3,.,.
CCOC(=O)C1CSCCS(=O)(=O)N1Cc1ccccc1C (stereo not drawn),1,1,.,-1,.,-3,.,.
O=S(=O)(Nc1cc(Sc2cccc3cccnc23)c(O)c2ccccc12)c1ccc(F)cc1,-112,6,2,7,i,-89,.,.
COc1ccc(C(=O)OCC(=O)NC2CC2)cc1S(=O)(=O)N1CCOCC1,6,3,-3,-4,i,9.6*,-5,0
CC(C)(C)OC(=O)N[C@H](C(=O)OC(C)(C)C)c1ccc2c(c1)OCO2,4,-7,.,-1,.,10*,3,-3
COc1cc(C23CCCN(CCC(C(C)(C)C)C2)C32OCCO2)cc(OC)c1OC (stereo not drawn),2,-1,.,1,.,11*,2,4
Nn1c(Cc2ccccc2F)n[nH]c1=S,3,-6,17,-3,i,4,.,.
Cc1cc(=O)n2nc(N3CCCC(C(=O)NCc4ccccc4Br)C3)sc2n1 (stereo not drawn),-7,-1,1,0,i,12*,-3,1
CCC1Sc2ccccc2N(CC(=O)NCCC(C)C)C1=O (stereo not drawn),3,1,1,-5,i,13*,-7,-2
Cc1nn(CC(=O)N2CCCC2)c(=O)c2nn(-c3ccccc3)c(C)c12,12*,-1,0,-3,i,3,-4,1
COc1ccc(-c2c(Cc3ccccc3)nc(NC(=O)c3ccccc3)n2Cc2ccc(OC)cc2OC)cc1,-48,-3,.,6,.,-29,.,.
CC1CN(c2ccc([N+](=O)[O-])c(NCCOc3ccccc3)c2)CCN1 (stereo not drawn),11*,22,2,44*,.,8,0,1
C(=N\N(c1ccccc1)c1ccccc1)/c1ccccn1,-7,-3,-3,-8,i,-4,.,.
O=C1/C(=C/C=C/c2ccco2)SC(=S)N1c1ccc(O)cc1,-8,-1,15,-4,i,22*,-9,-23
